# Measured values from PubChem BioAssay (NCATS).
# Records with an inconclusive call do not appear. Where a call stands in place of a potency, no number is given. Active and inactive are the calls of the source. Unless noted, calls come from the whole dose curve; as a rule, active = well fitted curve in the direction sought with a large enough effect; inconclusive = small, poorly fitted or top-dose-only effect, or another doubt; inactive = no such curve, though single readings can be large; an effect the other way counts as inactive or inconclusive.
# Key:
# [1] = KB-8-5-11 P-gp reporter qHTS against the NCATS DSHEA and TCM libraries (AID 1919977)
# Procedure, shortened: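 CellTiter-Glo luminescence after ~72 h exposure at 37C gave viability of KB-8-5-11 cells, the P-gp-overexpressing subline. Substances were titrated; colchicine was omitted from assay medium.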
# [2] = Quantitative High-Throughput drug screen in 47 multiple myeloma cell lines against the NCATS MIPE library collection: U266_ATCC cell viability assay (AID 1919864); note: nearly all actives have a fitted effect of over 35% in size; note: potency is the fitted concentration of half-maximal effect
# Procedure, shortened: (§1)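 500 cells/well; MIPE 4.0 drugs pin-transferred; 48 h, 37C, 5% CO2. CellTiter-Glo, 5 min RT, luminescence. Controls: DMSO 100%, media 0%.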
# [3] = Quantitative High-Throughput drug screen in 47 multiple myeloma cell lines against the NCATS MIPE library collection: XG6_PLB cell viability assay (AID 1919865); note: nearly all actives have a fitted effect of over 40% in size; note: potency is the fitted concentration of half-maximal effect
# Procedure, shortened: as §1
# [4] = Quantitative High-Throughput drug screen in 47 multiple myeloma cell lines against the NCATS MIPE library collection: XG1_PLB cell viability assay (AID 1919866); note: nearly all actives have a fitted effect of over 35% in size; note: potency is the fitted concentration of half-maximal effect
# Procedure, shortened: as §1
# [5] = Quantitative High-Throughput drug screen in 47 multiple myeloma cell lines against the NCATS MIPE library collection: VP6_DJ cell viability assay (AID 1919867); note: nearly all actives have a fitted effect of over 40% in size; note: potency is the fitted concentration of half-maximal effect
# Procedure, shortened: as §1
# [6] = Quantitative High-Throughput drug screen in 47 multiple myeloma cell lines against the NCATS MIPE library collection: PCM6_Riken cell viability assay (AID 1919870); note: nearly all actives have a fitted effect of over 30% in size; note: potency is the fitted concentration of half-maximal effect
# Procedure, shortened: as §1
# [7] = Quantitative High-Throughput drug screen in 47 multiple myeloma cell lines against the NCATS MIPE library collection: OPM2_DSMZ cell viability assay (AID 1919872); note: nearly all actives have a fitted effect of over 30% in size
# Procedure, shortened: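 Myeloma cell lines, 500 cells per well, exposed to MIPE 4.0 library compounds for 48 h at 37C, 5% CO2. Viability from ATP by CellTiter-Glo luminescence; normalised to DMSO (100%) and media-only (0%) wells.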
# [8] = Quantitative High-Throughput drug screen in 47 multiple myeloma cell lines against the NCATS MIPE library collection: KMS28BM_JCRB cell viability assay (AID 1919874); note: nearly all actives have a fitted effect of over 35% in size
# Procedure, shortened: as §1
# [9] = qHTS drug screen for cell cycle checkpoint inhibitors in PARPi-resistant BRCA-mutant ovarian cancer cell lines. (AID 1963452; calls by dose curve); settings: PEO1/OlaR viability, CellTiter-Glo luminescence, 96 h, stronger effect = lower value
# Procedure, shortened: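 PEO1, PEO4 and PEO1/OlaR ovarian cancer cells, 600 per well, exposed 96 h at 37C to a dilution series. Viability read by CellTiter-Glo luminescence, normalized to DMSO and empty wells; activity summarized as Z-AUC.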
# [10] = qHTS for identification of novel therapeutic agents for treatment of microphthalmiaassociated transcription factor (MiT) renal cell carcinoma (RCC) (AID 1963991); settings: CellTiter-Glo, 48 h, stronger effect = lower value
# Procedure, shortened: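 Three TFE3-fusion RCC lines (UOK109, UOK124, UOK145), 500 cells/well in complete medium, were treated with MIPE 4.0 compounds for 48 hours at 37 C. Viability was by CellTiter-Glo luminescence, normalized to DMSO (100%) and empty wells (0%); curves fitted over 11 concentrations.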
# [11] = qHTS profiling for inhibitors of Plasmodium falciparum proliferation (AID 504749); note: nearly all actives have a fitted effect of over 60% in size; settings: P. falciparum in erythrocytes, SYBR Green DNA, 72 h, at 28.7 µM (top of the series)
# Procedure, shortened: (§2)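 SYBR Green fluorescence (ex 485 nm, em 535 nm) reports parasite DNA after 72 h compound exposure of infected red cells at 0.3% parasitemia, 2.5% hematocrit; signal normalized to 0.29 uM artemisinin and vehicle wells.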
# 3D7 = experiment: as above; settings: P. falciparum in erythrocytes, SYBR Green DNA, 72 h; series mostly up to 28.7 µM
# Procedure, shortened: as §2
# [12] = Quantitative High-Throughput drug screen in 47 multiple myeloma cell lines against the NCATS MIPE library collection: UTMC2_PLB cell viability assay (AID 1919868); note: nearly all actives have a fitted effect of over 55% in size; note: potency is the fitted concentration of half-maximal effect
# Procedure, shortened: as §1
# [13] = Quantitative High-Throughput drug screen in 47 multiple myeloma cell lines against the NCATS MIPE library collection: KMS11_JCRBsus cell viability assay (AID 1919873); note: nearly all actives have a fitted effect of over 50% in size; note: potency is the fitted concentration of half-maximal effect
# Procedure, shortened: as §1
# [14] = Quantitative High-Throughput drug screen in 47 multiple myeloma cell lines against the NCATS MIPE library collection: RPMI8226_ATCC cell viability assay (AID 1919871); note: nearly all actives have a fitted effect of over 30% in size; note: potency is the fitted concentration of half-maximal effect
# Procedure, shortened: as §1
# [15] = measured here: PEO1 parental Z-AUC
# [16] = TFE3-RCC UOK109 viability, measured here: UOK109 Z-AUC
# [17] = TFE3-RCC viability, measured here: UOK124 Z-AUC
# [18] = TFE3-RCC viability, measured here: UOK145 Z-AUC
smiles,measurement,setting,value
O=C(O)c1cccnc1,outcome,[1],inactive
CN1C(=O)CCS(=O)(=O)C1c1ccc(Cl)cc1 (stereo not given),Potency,[2],inactive
same,Potency,[3],18.7 µM (active)
same,Potency,[4],16.6 µM (active)
same,Potency,[5],inactive
same,Potency,[6],inactive
same,outcome,[7],inactive
same,outcome,[8],inactive
same,Z-AUC,[9],1.64 (inactive)
same,Z-AUC,[9]; [15],1.76
same,Z-AUC,[9]; measured here: PEO4 Z-AUC,1.36
same,z-score,[10]; [16],0.949
same,z-score,[10]; [17],0.189
same,z-score,[10]; [18],0.774
same,"activity, negative = inhibition",[11]; parasite line A,-12.8% (inactive)
same,"activity, negative = inhibition",[11]; parasite line B,-22.5% (inactive)
same,Potency,3D7,inactive
COc1cc(OC)c(OC)cc1C=O,Potency,[5],inactive
same,Potency,[12],inactive
same,Potency,[6],inactive
same,outcome,[7],inactive
same,Potency,[13],inactive
same,outcome,[8],inactive
same,z-score,[10]; [16],0.0222
same,z-score,[10]; [17],0.514
same,z-score,[10]; [18],0.092
C[C@]12CC[C@H]3[C@@H](CC[C@@]45O[C@H]4C(O)=C(C#N)C[C@]35C)[C@H]1CC[C@H]2O,Potency,[3],inactive
same,Potency,[4],inactive
same,Potency,[12],inactive
same,Potency,[6],inactive
same,Potency,[14],inactive
same,outcome,[7],inactive
same,Potency,[13],inactive
same,outcome,[8],inactive
CC12CCC(CC1)C(C)(C)O2,outcome,[1],inactive
Nc1ccc(C(=O)O)cc1,outcome,[1],inactive
CC(C)C[C@H](CN)CC(=O)O,Potency,[3],inactive
same,Potency,[4],inactive
same,Potency,[14],inactive
same,outcome,[7],inactive
same,Potency,[13],inactive
same,outcome,[8],inactive
same,Z-AUC,[9],1.17 (inactive)
same,Z-AUC,[9]; [15],0.458
same,Z-AUC,[9]; measured here: PEO4 Z-AUC,0.548
same,z-score,[10]; [16],-0.701
same,z-score,[10]; [17],0.851
same,z-score,[10]; [18],0.709
O=C(O)CCCC[C@@H]1SC[C@@H]2NC(=O)N[C@@H]21,outcome,[1],inactive
C[C@]12CCC(=O)C=C1CC[C@@H]1[C@H]3CC[C@](C)(O)[C@@]3(C)CC[C@@H]12,Potency,[2],38.2 µM (active)
same,Potency,[12],inactive
same,Potency,[14],38.2 µM (active)
same,Potency,[13],42.9 µM (active)
CCCCCCCCCCCCCCCC(=O)O,outcome,[1],inactive
C=CCc1ccc(O)c(OC)c1,outcome,[1],inactive
O=C(O)CCCc1ccc(N(CCCl)CCCl)cc1,Potency,[2],inactive
same,Potency,[3],11.8 µM (active)
same,Potency,[4],16.6 µM (active)
same,Potency,[12],18.7 µM (active)
same,Potency,[6],16.6 µM (active)
same,outcome,[7],inactive
same,Potency,[13],inactive
same,Z-AUC,[9],0.915 (inactive)
same,Z-AUC,[9]; [15],0.822
same,Z-AUC,[9]; measured here: PEO4 Z-AUC,1.2
same,"activity, negative = inhibition",[11]; parasite line A,-9.59% (inactive)
same,"activity, negative = inhibition",[11]; parasite line B,1.97% (inactive)
same,Potency,3D7,inactive
C[C@](O)(CS(=O)(=O)c1ccc(F)cc1)C(=O)Nc1ccc(C#N)c(C(F)(F)F)c1,Potency,[2],0.935 µM (active)
same,Potency,[3],0.148 µM (active)
same,Potency,[4],0.418 µM (active)
same,Potency,[5],0.662 µM (active)
same,Potency,[6],0.662 µM (active)
same,Potency,[14],inactive
same,Potency,[13],inactive
same,Z-AUC,[9],0.83 (inactive)
same,Z-AUC,[9]; [15],0.549
same,Z-AUC,[9]; measured here: PEO4 Z-AUC,0.67
same,Potency,3D7,inactive
NC(=O)NC1NC(=O)NC1=O (stereo not given),outcome,[1],inactive
C[C@]12CC[C@@H]3c4ccc(OC(=O)N(CCCl)CCCl)cc4CC[C@H]3[C@@H]1CC[C@@H]2OP(=O)(O)O,Potency,[3],inactive
same,Potency,[4],inactive
same,Potency,[6],inactive
same,Potency,[14],inactive
same,outcome,[7],inactive
same,Potency,[13],inactive
same,outcome,[8],inactive
same,Z-AUC,[9],0.291 (inactive)
same,Z-AUC,[9]; [15],1.75
same,Z-AUC,[9]; measured here: PEO4 Z-AUC,1.95
